Holding throughout (conditions): mRNA level, 48 h; actives raise or lower the signal
Read-out in experiment [1]: Lipoprotein lipase (LPL), LPL (gene 4023)
Nature of the experiment: LTEA_HepaRG_LPL: Life Technologies and Expression Analysis (LTEA) Assay for Lipoprotein lipase (LPL) using HepaRG (AID 2283515). In short, it runs like this: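 Differentiated HepaRG cells, plated 48 h, then exposed 48 h in serum-free induction medium to 8 concentrations (top 100 uM, half-log steps) in 0.5% DMSO, duplicate. LPL mRNA measured by qRT-PCR, normalized to ACTB, GAPDH and POLR2A.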

Read-out in experiment [2]: MicroRNA 122 (MIR122), gene 406906
Nature of the experiment: LTEA_HepaRG_MIR122: Life Technologies and Expression Analysis (LTEA) Assay for MicroRNA 122 (MIR122) using HepaRG (AID 2283516). Also: the transcript read is the microRNA miR-122. Summed up:
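HepaRG plated 48 h, switched to serum-free induction medium, then treated in duplicate for 48 h (100 uM top, half-log steps, 0.5% DMSO vehicle). RNA isolated, qRT-PCR performed, concentration-response fitted both directions relative to DMSO.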

Read-out in another experiment: MYC, MYC (gene 4609)
Nature of the experiment: LTEA_HepaRG_MYC: Life Technologies and Expression Analysis (LTEA) Assay for MYC using HepaRG (AID 2283518). Summed up: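 Cells are thawed, plated and cultured 48 h, then treated for 48 h with test chemicals (eight half-log concentrations from 100 uM, 0.5% DMSO vehicle). RNA is isolated and MYC expression quantified by qRT-PCR against three housekeeping genes.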

Read-out in experiment [3]: matrix metalloproteinase-3 (MMP3), MMP3 (gene 4314)
Nature of the experiment: LTEA_HepaRG_MMP3: Life Technologies and Expression Analysis (LTEA) Assay for matrix metalloproteinase-3 (MMP3) using HepaRG (AID 2283519). Summed up: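 HepaRG cells (~100,000/well) in serum-free induction medium were dosed in duplicate for 48 h with an 8-point half-log series from 100 uM, 0.5% DMSO. MMP3 mRNA was quantified by Fluidigm TaqMan qRT-PCR, normalized to three housekeeping genes.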

Read-out in experiment [4]: Paternally Expressed 10 (PEG10), PEG10 (gene 23089)
Nature of the experiment: LTEA_HepaRG_PEG10: Life Technologies and Expression Analysis (LTEA) Assay for Paternally Expressed 10 (PEG10) using HepaRG (AID 2283520). Summed up:
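HepaRG, 48 h post-plating → serum-free induction medium → 48 h chemical exposure (duplicate, 8-pt, max 100 uM, half-log, 0.5% DMSO) → lysis in RLT → TaqMan qRT-PCR for PEG10, ACTB/GAPDH/POLR2A normalisation.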

Read-out in experiment [5]: Nuclear factor NF-kappa-B p105 subunit (Homo sapiens) (UniProt P19838)
Nature of the experiment: LTEA_HepaRG_NFKB1: Life Technologies and Expression Analysis (LTEA) Assay for Nuclear Factor Kappa B Subunit 1 (NFKB1) using HepaRG (AID 2283521).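 Also: TaqMan qRT-PCR transcript normalised to ACTB GAPDH and POLR2A housekeeping genes.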 In short, it runs like this:
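HepaRG, 48 h exposure; 8-pt half-log series from 100 uM in 0.5% DMSO; duplicates. Readout: NFKB1 mRNA by qRT-PCR (Fluidigm arrays), housekeeping-normalized. Gain/loss fit vs DMSO baseline.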

Read-out in experiment [6]: Protein phosphatase 2A (PPP2R4), PTPA (gene 5524)
Nature of the experiment: LTEA_HepaRG_PPP2R4: Life Technologies and Expression Analysis (LTEA) Assay for Protein phosphatase 2A (PPP2R4) using HepaRG (AID 2283522). Summed up: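 Readout is PPP2R4 transcript level by microfluidic qRT-PCR after 48 h chemical treatment of human HepaRG liver cells. Concentrations spanned 100 uM downward in half-log steps; gain or loss of signal was fitted relative to DMSO.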

Read-out in experiment [7]: solute carrier (SLC22A1), SLC22A1 (gene 6580)
Nature of the experiment: LTEA_HepaRG_SLC22A1: Life Technologies and Expression Analysis (LTEA) Assay for solute carrier (SLC22A1) using HepaRG (AID 2283524). In short, it runs like this:
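Differentiated human HepaRG cells in serum-free induction medium, exposed 48 h in duplicate to 8-point half-log series from 100 µM top in 0.5% DMSO. SLC22A1 mRNA by TaqMan qRT-PCR normalized to ACTB, GAPDH, POLR2A; bidirectional fit versus DMSO.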

Read-out in experiment [8]: NAD(P)H dehydrogenase [quinone] 1 (NQO1), NQO1 (gene 1728)
Nature of the experiment: LTEA_HepaRG_NQO1: Life Technologies and Expression Analysis (LTEA) Assay for NAD(P)H dehydrogenase [quinone] 1 (NQO1) using HepaRG (AID 2283526). In short, it runs like this:
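HepaRG, 48 h post-plating → serum-free induction medium → test chemical 48 h (duplicate, 100 uM top, half-log x8, 0.5% DMSO) → RNA isolation → qRT-PCR, ACTB/GAPDH/POLR2A normalization; bidirectional curve fit vs DMSO baseline.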

Read-out in experiment [9]: Nuclear factor erythroid 2-related factor 2 (Homo sapiens) (UniProt Q16236)
Nature of the experiment: LTEA_HepaRG_NFE2L2: Life Technologies and Expression Analysis (LTEA) Assay for Nuclear factor erythroid 2-related factor 2 (NFE2L2) Transcription Factor using HepaRG (AID 2283527).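 As to outcome: TaqMan qRT-PCR transcript level normalised to ACTB GAPDH and POLR2A housekeeping genes.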 In short, it runs like this:
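Differentiated human HepaRG cells, serum-free induction medium, exposed 48 h in duplicate to eight half-log concentrations up to 100 uM in 0.5% DMSO. NFE2L2 mRNA by Fluidigm TaqMan qRT-PCR, normalised to ACTB, GAPDH, POLR2A; bidirectional change versus DMSO.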

Read-out in experiment [10]: succinate dehydrogenase complex iron sulfur subunit B (SDHB), SDHB (gene 6390)
Nature of the experiment: LTEA_HepaRG_SDHB: Life Technologies and Expression Analysis (LTEA) Assay for succinate dehydrogenase complex iron sulfur subunit B (SDHB) using HepaRG (AID 2283528). Summed up:
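Readout is SDHB transcript level by qRT-PCR, normalised to three housekeeping genes and fitted bidirectionally against 0.5% DMSO vehicle. Human HepaRG cells were treated for 48 h at up to 100 uM.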

Read-out in experiment [11]: solute carrier (SLCO1B1), SLCO1B1 (gene 10599)
Nature of the experiment: LTEA_HepaRG_SLCO1B1: Life Technologies and Expression Analysis (LTEA) Assay for solute carrier (SLCO1B1) using HepaRG (AID 2283530). Summed up:
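Gain or loss of SLCO1B1 mRNA is fitted against the 0.5% DMSO vehicle in human HepaRG liver cells treated 48 h at up to 100 uM in half-log steps. Expression comes from qRT-PCR normalized to endogenous controls.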

Read-out in experiment [12]: sulfotransferase 2A1 (SULT2A1), SULT2A1 (gene 6822)
Nature of the experiment: LTEA_HepaRG_SULT2A1: Life Technologies and Expression Analysis (LTEA) Assay for sulfotransferase 2A1 (SULT2A1) using HepaRG (AID 2283531). In short, it runs like this: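 Cells were plated and cultured 48 h, switched to serum-free induction medium, then dosed in duplicate for 48 h (8 concentrations, max 100 uM). RNA was isolated and SULT2A1 expression measured by qRT-PCR; gain or loss of signal fitted relative to DMSO.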

Read-out in experiment [13]: Transforming Growth Factor (TGFB1), TGFB1 (gene 7040)
Nature of the experiment: LTEA_HepaRG_TGFB1: Life Technologies and Expression Analysis (LTEA) Assay for Transforming Growth Factor (TGFB1) Transporter using HepaRG (AID 2283533). Summed up:
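Expression change of TGFB1 in human HepaRG cells is measured after a 48 h chemical exposure, up to 100 uM in 0.5% DMSO vehicle. Curves are fitted in both directions relative to the DMSO baseline.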

Read-out in the next experiment: TIMP1, TIMP1 (gene 7076)
Nature of the experiment: LTEA_HepaRG_TIMP1: Life Technologies and Expression Analysis (LTEA) Assay for TIMP1 using HepaRG (AID 2283534).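 Also: TaqMan qRT-PCR signal normalized to ACTB GAPDH and POLR2A housekeeping genes.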 In short, it runs like this: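 We dosed human liver HepaRG cultures for 48 hours with up to 100 uM test chemical and measured TIMP1 expression by qRT-PCR. Activity in either direction is fitted relative to the 0.5% DMSO vehicle.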

Read-out in experiment [14]: matrix metalloproteinase-10 (MMP10), MMP10 (gene 4319)
Nature of the experiment: LTEA_HepaRG_MMP10: Life Technologies and Expression Analysis (LTEA) Assay for matrix metalloproteinase-10 (MMP10) using HepaRG (AID 2283517). Summed up: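 Differentiated HepaRG cells in serum-free induction medium exposed 48 h in duplicate to 8-point half-log series up to 100 uM in 0.5% DMSO. mRNA quantified by qRT-PCR, normalised to ACTB, GAPDH, POLR2A; bidirectional fit versus DMSO.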

Read-out in experiment [15]: Signal transducer and activator of transcription 3 (Homo sapiens) (UniProt P40763)
Nature of the experiment: LTEA_HepaRG_STAT3: Life Technologies and Expression Analysis (LTEA) Assay for Signal transducer and activator of transcription (STAT3) using HepaRG (AID 2283529). Summed up: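 Differentiated HepaRG cells, serum-free induction medium, dosed 48 h in duplicate, 8 half-log concentrations from 100 uM in 0.5% DMSO. STAT3 mRNA by qRT-PCR, normalised to ACTB, GAPDH, POLR2A; bidirectional fit versus DMSO.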

Active and inactive are the calls of the source. The calls were made as follows: active = hit-call score of the fitted dose curve at least 0.9, where 1 is the maximum; inactive = score below 0.9.

Nuclear factor erythroid 2-related factor 2 (Homo sapiens), sequence (Q16236 whole entry, looked up): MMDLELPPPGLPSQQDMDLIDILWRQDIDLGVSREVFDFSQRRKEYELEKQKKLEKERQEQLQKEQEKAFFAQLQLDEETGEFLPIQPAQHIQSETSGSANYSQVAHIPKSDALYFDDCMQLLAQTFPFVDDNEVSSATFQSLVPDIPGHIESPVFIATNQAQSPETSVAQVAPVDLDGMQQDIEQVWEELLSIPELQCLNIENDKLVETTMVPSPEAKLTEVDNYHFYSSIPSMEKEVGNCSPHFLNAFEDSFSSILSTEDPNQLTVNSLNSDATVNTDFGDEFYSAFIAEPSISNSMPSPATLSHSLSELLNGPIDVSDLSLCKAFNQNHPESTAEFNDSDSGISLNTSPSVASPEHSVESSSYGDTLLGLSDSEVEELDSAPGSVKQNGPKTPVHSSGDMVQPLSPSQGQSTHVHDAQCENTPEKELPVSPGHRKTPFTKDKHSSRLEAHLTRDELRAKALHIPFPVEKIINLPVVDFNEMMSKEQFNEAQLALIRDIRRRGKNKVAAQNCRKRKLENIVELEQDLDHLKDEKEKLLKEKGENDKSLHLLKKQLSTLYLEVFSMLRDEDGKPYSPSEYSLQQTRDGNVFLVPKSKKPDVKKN
Signal transducer and activator of transcription 3 (Homo sapiens), sequence (P40763 whole entry, looked up): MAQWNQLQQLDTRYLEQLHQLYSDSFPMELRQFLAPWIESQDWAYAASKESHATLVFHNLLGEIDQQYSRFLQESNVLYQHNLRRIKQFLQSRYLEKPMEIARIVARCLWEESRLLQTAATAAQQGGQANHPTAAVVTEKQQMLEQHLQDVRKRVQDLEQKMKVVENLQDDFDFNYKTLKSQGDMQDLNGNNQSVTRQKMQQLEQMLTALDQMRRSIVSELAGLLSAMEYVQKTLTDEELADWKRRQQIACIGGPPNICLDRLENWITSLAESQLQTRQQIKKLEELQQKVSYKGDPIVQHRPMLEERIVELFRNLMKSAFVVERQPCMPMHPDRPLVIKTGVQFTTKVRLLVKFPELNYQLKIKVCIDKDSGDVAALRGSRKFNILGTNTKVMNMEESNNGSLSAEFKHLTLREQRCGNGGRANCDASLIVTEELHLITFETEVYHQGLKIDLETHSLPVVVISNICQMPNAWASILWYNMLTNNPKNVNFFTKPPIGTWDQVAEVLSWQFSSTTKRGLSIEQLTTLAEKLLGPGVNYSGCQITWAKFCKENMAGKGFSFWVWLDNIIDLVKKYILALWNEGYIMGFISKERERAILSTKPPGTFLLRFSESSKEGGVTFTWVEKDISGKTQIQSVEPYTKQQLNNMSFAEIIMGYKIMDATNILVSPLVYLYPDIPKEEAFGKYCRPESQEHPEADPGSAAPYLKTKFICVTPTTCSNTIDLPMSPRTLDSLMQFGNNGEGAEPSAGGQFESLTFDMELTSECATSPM
Nuclear factor NF-kappa-B p105 subunit (Homo sapiens), sequence (P19838 whole entry, looked up): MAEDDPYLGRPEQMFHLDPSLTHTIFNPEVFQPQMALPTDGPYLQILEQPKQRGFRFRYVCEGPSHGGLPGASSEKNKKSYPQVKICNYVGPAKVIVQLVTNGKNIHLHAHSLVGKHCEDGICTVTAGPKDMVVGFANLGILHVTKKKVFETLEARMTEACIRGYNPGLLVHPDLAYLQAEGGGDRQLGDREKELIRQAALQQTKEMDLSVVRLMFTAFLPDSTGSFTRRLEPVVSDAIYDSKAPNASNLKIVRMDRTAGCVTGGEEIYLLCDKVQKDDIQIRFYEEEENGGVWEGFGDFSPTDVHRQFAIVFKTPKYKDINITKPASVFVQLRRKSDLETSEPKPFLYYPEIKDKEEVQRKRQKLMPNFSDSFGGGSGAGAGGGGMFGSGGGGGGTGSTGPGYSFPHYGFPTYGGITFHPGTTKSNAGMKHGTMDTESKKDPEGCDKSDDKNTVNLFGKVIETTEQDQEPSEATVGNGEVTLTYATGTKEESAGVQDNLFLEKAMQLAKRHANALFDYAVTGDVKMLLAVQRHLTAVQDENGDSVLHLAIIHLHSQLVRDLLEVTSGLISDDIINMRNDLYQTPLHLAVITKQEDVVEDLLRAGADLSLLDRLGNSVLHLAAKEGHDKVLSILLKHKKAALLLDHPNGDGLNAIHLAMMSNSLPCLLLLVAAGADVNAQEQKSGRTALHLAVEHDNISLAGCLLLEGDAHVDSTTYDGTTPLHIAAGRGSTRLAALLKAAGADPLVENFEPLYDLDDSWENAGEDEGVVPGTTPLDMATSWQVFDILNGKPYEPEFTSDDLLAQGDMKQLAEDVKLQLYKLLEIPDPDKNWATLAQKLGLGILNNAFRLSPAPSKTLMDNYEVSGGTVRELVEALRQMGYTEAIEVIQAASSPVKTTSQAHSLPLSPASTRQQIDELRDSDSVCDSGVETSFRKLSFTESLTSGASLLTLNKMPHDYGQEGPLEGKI

Consider `CCCCCc1ccc(N)cc1`, for which the outcome in [1] was “inactive”; in [2], “inactive”; with MYC, MYC (gene 4609), “inactive”; in [3], “inactive”; in [4] it was “inactive”; in [5] it was “inactive”. The outcome in experiment [6], in experiment [7], in [8], in experiment [9], in experiment [10] and in experiment [11] was inactive. Further, the outcome is “inactive” in experiment [12]; “inactive” in [13]; “inactive” with TIMP1, TIMP1 (gene 7076).

In general, AC50 refers to the concentration at which the activity in the assay is half-maximal. As for `CCN(Cc1cccnc1)C(=O)c1cccc(Cl)c1[C@]1(C)C(=O)N(Cc2ccc(OC)cc2OC)c2ccc(Cl)cc21`, the concentration at half-maximal activity (AC50) in experiment [1] is 10.4 µM (active); in experiment [2], 18.1 µM (active); in experiment [14] it was 17.7 µM (active); in [4], 10.2 µM (active); in experiment [6], 10.8 µM (active); in experiment [7], 21.7 µM (active). In addition, the half-maximal activity concentration (AC50) is 16 µM (active) in [9], 22.2 µM (active) in [11], 25.3 µM (active) in [12] and 14.5 µM (active) in [13]. The outcome in [8] is “inactive”; in experiment [10], “inactive”; in experiment [15], “inactive”; in the experiment with TIMP1, TIMP1 (gene 7076), “inactive”.

Consider `Cc1c2ccccc2c(C)c2c1ccc1ccccc12`, for which the AC50 in [1] was 82.5 µM (active); in experiment [2], 66 µM (active); in experiment [14] it was 79.5 µM (active); in the experiment with MYC, MYC (gene 4609), 63.7 µM (active); in experiment [4], 28.5 µM (active); in experiment [7] it was 41.2 µM (active). Also, the concentration at half-maximal activity (AC50) in [9] is 90.5 µM (active); in experiment [11], 59.5 µM (active); in [12], 71.1 µM (active); in [13], 35 µM (active). For the same molecule, the outcome was “inactive” in [6]; “inactive” in [8]; “inactive” in [10]; “inactive” with TIMP1, TIMP1 (gene 7076).

In the case of `c1ccc(C[n+]2cccc3ccccc32)cc1`, the AC50 is 32.8 µM (active) in experiment [1]; 22.5 µM (active) in experiment [2]; 25 µM (active) in [7]; 13.6 µM (active) in experiment [9]; 31.1 µM (active) in [11]; 32.4 µM (active) in [12]. Also, the call in [14], in experiment [4], in [6], in experiment [8], in experiment [10] and in experiment [13] was inactive. Also, the result with TIMP1, TIMP1 (gene 7076) was inactive.

Values taken from PubChem BioAssay (EPA / NIEHS).
